Source: PubChem BioAssay (Tox21)
Several values for one entry are separate records, joined by “and”; a condition that tells them apart may be missing. Identical values can stand only once. Inconclusive results are not listed. A call without a number means that no potency is given here. Some compounds were tested as several samples or in several runs, with calls that do not always agree. Activity calls are given as the source filed them. Calls follow the shape of the dose curve; as a rule, active = well fitted curve in the direction sought with a large enough effect in the repeat runs; inconclusive = weak or mixed curves; inactive = no such curve, though single readings can be large; an effect the other way counts as inactive or inconclusive.

What was measured:
[1] = qHTS RealTime-Glo MT Cell Viability Assay in HepG2 cells - 40 hour (AID 1224870); also: nearly all actives have a fitted effect of over 50% in size
Procedure, shortened: (§1)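 HepG2 cells mixed with RealTime-Glo MT reagents (NanoLuc plus cell-permeant prosubstrate) were seeded at 600 cells/well, incubated 5 h at 37 C/5% CO2, then pinned with compounds in DMSO; nonlytic luminescence tracked viability during 40 h treatment.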

[2] = A CellTox Green Cytotoxicity Assay to monitor cytotoxicity in HEK293 cells - 40 hour (AID 1224871); also: nearly all actives have a fitted effect of over 45% in size; also: potency is read from the fitted curve at half-maximal effect
Procedure, shortened: (§2)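 Each value comes from one timepoint of a single continuous run in which HEK293 cells with CellTox Green were exposed to compound for up to 40 h at 37 C, dye fluorescence rising with cell death.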

[3] = qHTS RealTime-Glo MT Cell Viability Assay in HEK293 cells - 16 hour (AID 1224872); also: nearly all actives have a fitted effect of over 50% in size; also: potency is read from the fitted curve at half-maximal effect
Procedure, shortened: (§3)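 HEK293 cells seeded with NanoLuc/prosubstrate reagent, rested 5 h at 37 C, then dosed and kept at 37 C up to 40 h. Nonlytic real-time luminescence from viable cells read at 0, 8, 16, 24, 32 and 40 h.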

[4] = qHTS RealTime-Glo MT Cell Viability Assay in HepG2 cells - 8 hour (AID 1224873); also: nearly all actives have a fitted effect of over 55% in size
Procedure, shortened: as §1

[5] = qHTS RealTime-Glo MT Cell Viability Assay in HEK293 cells - 40 hour (AID 1224874); settings: RealTime-Glo luminescence; max response: stronger effect = lower value; also: nearly all actives have a fitted effect of over 50% in size; also: potency is read from the fitted curve at half-maximal effect
Procedure, shortened: (§4)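 qHTS format; HEK293 cells with NanoLuc/prosubstrate reagent, 37 C/5% CO2 for 5 h pre-dosing; compounds 23 nL in DMSO; luminescence at each time point reflects viable cells.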

[6] = A CellTox Green Cytotoxicity Assay to monitor cytotoxicity in HEK293 cells - 24 hour (AID 1224875); also: series mostly up to about 77 µM; nearly all actives have a fitted effect of over 45% in size
Procedure, shortened: as §2

[7] = A CellTox Green Cytotoxicity Assay to monitor cytotoxicity in HepG2 cells - 16 hour (AID 1224876); also: nearly all actives have a fitted effect of over 45% in size
Procedure, shortened: (§5)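 Continuous culture of HepG2 cells with a membrane-impermeant DNA dye; rising fluorescence marks dead cells. Compound exposure lasted up to 40 h at 37 C, with reads every 8 h from 0 h.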

[8] = qHTS RealTime-Glo MT Cell Viability Assay in HepG2 cells - 32 hour (AID 1224877); also: nearly all actives have a fitted effect of over 55% in size
Procedure, shortened: (§6)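 HepG2 cells (600/well) were dispensed with RealTime-Glo reagents, incubated 5 h at 37 °C, then treated with compounds in DMSO for up to 40 h. Nonlytic NanoLuc luminescence reflecting viable cells was read at each stated time point.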

[9] = A CellTox Green Cytotoxicity Assay to monitor cytotoxicity in HepG2 cells - 24 hour (AID 1224878); also: nearly all actives have a fitted effect of over 45% in size; also: potency is read from the fitted curve at half-maximal effect
Procedure, shortened: as §5

[10] = A CellTox Green Cytotoxicity Assay to monitor cytotoxicity in HepG2 cells - 40 hour (AID 1224879); also: nearly all actives have a fitted effect of over 40% in size; also: potency is read from the fitted curve at half-maximal effect
Procedure, shortened: as §5

[11] = qHTS RealTime-Glo MT Cell Viability Assay in HEK293 cells - 0 hour (AID 1224880)
Procedure, shortened: as §4

[12] = A CellTox Green Cytotoxicity Assay to monitor cytotoxicity in HEK293 cells - 32 hour (AID 1224881); also: nearly all actives have a fitted effect of over 40% in size
Procedure, shortened: as §2

[13] = A CellTox Green Cytotoxicity Assay to monitor cytotoxicity in HepG2 cells - 0 hour (AID 1224882); also: nearly all actives have a fitted effect of over 35% in size
Procedure, shortened: as §5

[14] = A CellTox Green Cytotoxicity Assay to monitor cytotoxicity in HepG2 cells - 32 hour (AID 1224883); also: nearly all actives have a fitted effect of over 50% in size; also: potency is read from the fitted curve at half-maximal effect
Procedure, shortened: as §5

[15] = A CellTox Green Cytotoxicity Assay to monitor cytotoxicity in HEK293 cells - 8 hour (AID 1224884); also: nearly all actives have a fitted effect of over 35% in size
Procedure, shortened: as §2

[16] = qHTS RealTime-Glo MT Cell Viability Assay in HepG2 cells - 16 hour (AID 1224885); also: nearly all actives have a fitted effect of over 50% in size
Procedure, shortened: as §6

[17] = qHTS RealTime-Glo MT Cell Viability Assay in HEK293 cells - 24 hour (AID 1224886)
Procedure, shortened: as §3

[18] = qHTS RealTime-Glo MT Cell Viability Assay in HEK293 cells - 8 hour (AID 1224887)
Procedure, shortened: as §4

[19] = A CellTox Green Cytotoxicity Assay to monitor cytotoxicity in HEK293 cells - 16 hour (AID 1224888); also: nearly all actives have a fitted effect of over 35% in size
Procedure, shortened: as §2

[20] = qHTS RealTime-Glo MT Cell Viability Assay in HepG2 cells - 0 hour (AID 1224889); also: nearly all actives have a fitted effect of over 50% in size
Procedure, shortened: as §6

SMILES: CNC[C@H](O)[C@@H](O)[C@H](O)[C@H](O)CO
- Potency [1]: inactive
- Potency [2]: inactive
- Potency [3]: inactive
- Potency [4]: inactive
- max response [5]: 8.02% (inactive) and 0.166% (inactive)
- Potency [6]: inactive
- Potency [7]: inactive
- Potency [8]: inactive
- Potency [9]: inactive
- Potency [10]: inactive
- Potency [11]: inactive
- Potency [12]: inactive
- Potency [13]: inactive
- Potency [14]: inactive
- Potency [15]: inactive
- Potency [16]: inactive
- Potency [17]: inactive
- Potency [18]: inactive
- Potency [19]: inactive
- Potency [20]: inactive

SMILES: CCCCCCCCCC(=O)O
- Potency [1]: inactive
- Potency [2]: inactive
- Potency [3]: inactive
- Potency [4]: inactive
- max response [5]: 7.81% (inactive) and 12.5% (inactive)
- Potency [6]: inactive
- Potency [7]: inactive
- Potency [8]: inactive
- Potency [9]: inactive
- Potency [10]: inactive
- Potency [11]: inactive
- Potency [12]: inactive
- Potency [13]: inactive
- Potency [14]: inactive
- Potency [15]: inactive
- Potency [16]: inactive
- Potency [17]: inactive
- Potency [18]: inactive
- Potency [19]: inactive
- Potency [20]: inactive

SMILES: Clc1cc(Cl)c(Cl)cc1Cl
- Potency [1]: inactive
- Potency [2]: inactive
- Potency [3]: inactive
- Potency [4]: inactive
- max response [5]: 4.68% (inactive) and 15.5% (inactive)
- Potency [6]: inactive
- Potency [7]: inactive
- Potency [8]: inactive
- Potency [9]: inactive
- Potency [10]: inactive
- Potency [11]: inactive
- Potency [12]: inactive
- Potency [13]: inactive
- Potency [14]: inactive
- Potency [15]: inactive
- Potency [16]: inactive
- Potency [17]: inactive
- Potency [18]: inactive
- Potency [19]: inactive
- Potency [20]: inactive

SMILES: CCCCOCCOCCOC(=O)CCCCC(=O)OCCOCCOCCCC
- Potency [1]: inactive
- Potency [2]: inactive
- Potency [3]: inactive
- Potency [4]: inactive
- max response [5]: 3.67% (inactive) and 5.42% (inactive)
- Potency [6]: inactive
- Potency [7]: inactive
- Potency [8]: inactive
- Potency [9]: inactive
- Potency [10]: inactive
- Potency [11]: inactive
- Potency [12]: inactive
- Potency [13]: inactive
- Potency [14]: inactive
- Potency [15]: inactive
- Potency [16]: inactive
- Potency [17]: inactive
- Potency [18]: inactive
- Potency [19]: inactive
- Potency [20]: inactive

SMILES: Cc1cc(=O)[nH]c(C(C)C)n1
- Potency [1]: inactive
- Potency [2]: inactive
- Potency [3]: inactive
- Potency [4]: inactive
- max response [5]: 1.9% (inactive) and -0.481% (inactive)
- Potency [6]: inactive
- Potency [7]: inactive
- Potency [8]: inactive
- Potency [9]: inactive
- Potency [10]: inactive
- Potency [11]: inactive
- Potency [12]: inactive
- Potency [13]: inactive
- Potency [14]: inactive
- Potency [15]: inactive
- Potency [16]: inactive
- Potency [17]: inactive
- Potency [18]: inactive
- Potency [19]: inactive
- Potency [20]: inactive

SMILES: C=C1C2CCC(C2)C1(C)C (stereo not given)
- Potency [1]: inactive
- Potency [2]: inactive
- Potency [3]: inactive
- Potency [4]: inactive
- max response [5]: -3.35% (inactive) and 5.02% (inactive)
- Potency [6]: inactive
- Potency [7]: inactive
- Potency [8]: inactive
- Potency [9]: inactive
- Potency [10]: inactive
- Potency [11]: inactive
- Potency [12]: inactive
- Potency [13]: inactive
- Potency [14]: inactive
- Potency [15]: inactive
- Potency [16]: inactive
- Potency [17]: inactive
- Potency [18]: inactive
- Potency [19]: inactive
- Potency [20]: inactive

SMILES: O=S(=O)(Oc1ccc(Cl)cc1Cl)c1ccccc1
- Potency [1]: inactive
- Potency [2]: inactive
- Potency [3]: inactive
- Potency [4]: inactive
- Potency [5]: 14 µM (active)
- max response [5]: -21.1% (inactive)
- Potency [6]: inactive
- Potency [7]: inactive
- Potency [8]: inactive
- Potency [9]: inactive
- Potency [10]: inactive
- Potency [11]: inactive
- Potency [13]: inactive
- Potency [14]: inactive
- Potency [15]: inactive
- Potency [16]: inactive
- Potency [17]: inactive
- Potency [18]: inactive
- Potency [19]: inactive
- Potency [20]: inactive

SMILES: COC(=O)c1ccc(C(=O)OC)cc1
- Potency [1]: inactive
- Potency [2]: 15.7 µM (active) and inactive
- Potency [3]: 35.1 µM (active) and inactive
- Potency [4]: inactive
- Potency [5]: 35.1 µM (active)
- max response [5]: 0.23% (inactive)
- Potency [7]: inactive
- Potency [8]: inactive
- Potency [9]: 22.2 µM (active) and inactive
- Potency [10]: 22.2 µM (active) and inactive
- Potency [11]: inactive
- Potency [12]: inactive
- Potency [13]: inactive
- Potency [14]: 19.8 µM (active) and inactive
- Potency [15]: inactive
- Potency [16]: inactive
- Potency [17]: inactive
- Potency [18]: inactive
- Potency [19]: inactive
- Potency [20]: inactive

SMILES: Oc1ccc2ccccc2c1
- Potency [1]: inactive
- Potency [2]: inactive
- Potency [3]: inactive
- Potency [4]: inactive
- max response [5]: 17.4% (inactive) and 0.276% (inactive)
- Potency [6]: inactive
- Potency [7]: inactive
- Potency [8]: inactive
- Potency [9]: inactive
- Potency [10]: inactive
- Potency [11]: inactive
- Potency [12]: inactive
- Potency [13]: inactive
- Potency [14]: inactive
- Potency [15]: inactive
- Potency [16]: inactive
- Potency [17]: inactive
- Potency [18]: inactive
- Potency [19]: inactive
- Potency [20]: inactive

SMILES: C[C@@H](O)[C@H]1C(=O)N2C(C(=O)O)=C(S[C@@H]3CN[C@H](C(=O)N(C)C)C3)[C@H](C)[C@H]12
- Potency [1]: inactive
- Potency [2]: inactive
- Potency [3]: inactive
- Potency [4]: inactive
- max response [5]: 2.43% (inactive) and 4.85% (inactive)
- Potency [6]: inactive
- Potency [7]: inactive
- Potency [8]: inactive
- Potency [9]: inactive
- Potency [10]: inactive
- Potency [11]: inactive
- Potency [12]: inactive
- Potency [13]: inactive
- Potency [14]: inactive
- Potency [15]: inactive
- Potency [16]: inactive
- Potency [17]: inactive
- Potency [18]: inactive
- Potency [19]: inactive
- Potency [20]: inactive

SMILES: CC[Si](OC(C)=O)(OC(C)=O)OC(C)=O
- Potency [1]: inactive
- Potency [2]: inactive
- Potency [3]: inactive
- Potency [4]: inactive
- max response [5]: 13.5% (inactive) and 2.5% (inactive)
- Potency [6]: inactive
- Potency [7]: inactive
- Potency [8]: inactive
- Potency [9]: inactive
- Potency [10]: inactive
- Potency [11]: inactive
- Potency [12]: inactive
- Potency [13]: inactive
- Potency [14]: inactive
- Potency [15]: inactive
- Potency [16]: inactive
- Potency [17]: inactive
- Potency [18]: inactive
- Potency [19]: inactive
- Potency [20]: inactive

SMILES: Nc1cc(-c2ccncc2)c[nH]c1=O
- Potency [1]: inactive
- Potency [2]: inactive
- Potency [3]: inactive
- Potency [4]: inactive
- max response [5]: -8.6% (inactive) and 7.61% (inactive)
- Potency [6]: inactive
- Potency [7]: inactive
- Potency [8]: inactive
- Potency [9]: inactive
- Potency [10]: inactive
- Potency [11]: inactive
- Potency [12]: inactive
- Potency [13]: inactive
- Potency [14]: inactive
- Potency [15]: inactive
- Potency [16]: inactive
- Potency [17]: inactive
- Potency [18]: inactive
- Potency [19]: inactive
- Potency [20]: inactive
